Records with an inconclusive call do not appear. Where a call stands in place of a potency, no number is given. Calls of active or inactive are those of the source. Unless noted, calls come from the whole dose curve; as a rule, active = well fitted curve in the direction sought with a large enough effect in the repeat runs; inconclusive = weak or mixed curves; inactive = no such curve, though single readings can be large; an effect the other way counts as inactive or inconclusive.

Androgen receptor (Homo sapiens), sequence (P10275 whole entry, looked up): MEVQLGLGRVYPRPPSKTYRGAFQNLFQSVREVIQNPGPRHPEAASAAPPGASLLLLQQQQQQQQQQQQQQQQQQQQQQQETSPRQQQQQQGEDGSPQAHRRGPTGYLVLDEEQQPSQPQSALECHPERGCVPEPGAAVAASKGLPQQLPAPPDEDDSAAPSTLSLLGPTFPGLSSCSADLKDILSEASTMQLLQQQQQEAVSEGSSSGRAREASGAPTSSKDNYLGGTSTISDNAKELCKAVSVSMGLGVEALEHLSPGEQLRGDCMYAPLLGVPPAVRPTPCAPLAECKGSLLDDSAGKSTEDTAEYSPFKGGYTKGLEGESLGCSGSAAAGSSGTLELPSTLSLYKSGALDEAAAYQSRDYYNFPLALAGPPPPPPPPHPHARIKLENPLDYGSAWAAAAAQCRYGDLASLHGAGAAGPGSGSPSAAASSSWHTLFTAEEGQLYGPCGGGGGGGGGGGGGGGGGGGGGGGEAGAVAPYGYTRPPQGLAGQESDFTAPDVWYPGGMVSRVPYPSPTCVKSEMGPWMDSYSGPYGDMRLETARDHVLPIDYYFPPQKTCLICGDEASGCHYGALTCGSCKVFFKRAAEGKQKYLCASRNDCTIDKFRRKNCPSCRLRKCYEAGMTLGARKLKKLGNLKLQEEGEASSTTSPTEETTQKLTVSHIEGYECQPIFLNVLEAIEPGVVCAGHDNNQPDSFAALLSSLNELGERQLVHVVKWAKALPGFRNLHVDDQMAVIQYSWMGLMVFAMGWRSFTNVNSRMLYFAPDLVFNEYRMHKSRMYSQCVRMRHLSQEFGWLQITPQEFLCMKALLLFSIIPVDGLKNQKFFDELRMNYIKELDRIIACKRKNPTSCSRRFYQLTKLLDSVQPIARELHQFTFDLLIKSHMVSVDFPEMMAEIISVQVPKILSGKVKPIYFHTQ

Test system in one assay: not listed separately
The assay is described as follows: qHTS assay to identify small molecule antagonists of the androgen receptor (AR) signaling pathway - cell viability counter screen (AID 743033; note: nearly all actives have a fitted effect of over 45% in size). The conditions noted are these: AR-bla HEK293 viability, CellTiter-Glo luminescence, 16 h; series mostly up to 58.5 µM.
In the case of `O=C(O)c1ccccc1C(=O)OCc1ccccc1`, the compound was called inactive.
In the case of `Cc1ccc2c(c1)c1c3n2CCNC3CCC1` (stereo not given), the compound was called inactive.
Consider `O=C(O)c1ccccc1C(=O)Nc1ccc(S(=O)(=O)Nc2nccs2)cc1`, for which the call was inactive.
In the case of `C[C@H](CCC(=O)O)[C@H]1CC[C@H]2[C@@H]3[C@H](O)C[C@@H]4C[C@H](O)CC[C@]4(C)[C@H]3C[C@H](O)[C@]12C`, the result was inactive.
Same read-out and setting: the value for `CC(CC(=O)O)CC(C)(C)C` (stereo not given) was “inactive”.
Consider `CCCOCCOCCOCCO`, for which the compound was called inactive.
Take `COc1ccc(/C=N/NC(=O)c2ccncc2)cc1OC`: the call was inactive.
As to `C1=C\CC/C=C\CC/1`, the call was inactive.
Still for that read-out and setting: the value for `O=C(O)/C=C/c1ccccc1` was “inactive”; that for `Cn1c(=O)c2c(ncn2CC2OCCO2)n(C)c1=O` was “inactive”.
On the same count and under the same terms, the value for `Nc1ccc(S(=O)(=O)Nc2ccccn2)cc1` was “inactive”.
Still for that read-out and setting: the value for `O=S(=O)(O)CCO` was “inactive”; that for `CCN(CCC#N)c1ccccc1` was “inactive”.
For `CC(=O)OCCCc1ccccc1`, the compound was called inactive.
`CCCCCC(=O)OCC`: the compound was called inactive.
Still for that read-out and setting: the value for `COCC(=O)Nc1c(I)c(C(=O)NCC(O)CO)c(I)c(C(=O)N(C)CC(O)CO)c1I` (stereo not given) was “inactive”.
For the compound `CCCCCCCCCOCC1CO1` (stereo not given), the call was inactive.
Take `O=C1NC2NC(=O)NC2N1` (stereo not given): the result was inactive.
On the same count and under the same terms, to `COc1cc2c3cc1Oc1cc(ccc1O)C[C@@H]1c4c(cc(OC)c(O)c4Oc4ccc(cc4)C[C@@H]3N(C)CC2)CC[N+]1(C)C` belongs “inactive”.
The same measure, in the same setting: to `O=C(O)C(=O)Nc1cccc(-c2nn[nH]n2)c1` belongs “inactive”; to `COCCOCCOCCOC`, “inactive”.
The same measure, in the same setting: the value for `CN(C)CCOCCN(C)CCO` was “inactive”; that for `CCc1nccnc1C` was “inactive”; that for `SCCSCCS` was “inactive”.
Regarding `C=C(C)C(=O)OCCCCCCOC(=O)C(=C)C`, the compound was classed as inactive.
Consider `CC(=O)c1ccc(OCC(=O)N2CCCCC2)cc1`, for which the compound was classed as inactive.
Same read-out and setting: to `Nc1cc(Cl)cc(S(=O)(=O)O)c1O` belongs “inactive”.
The same measure, in the same setting: the value for `Cc1ccccc1C(=O)N1CC/C(=N\OS(=O)(=O)O)c2ccc(Cl)cc21` was “inactive”; that for `CCCCCCCC/C=C\CCCCCCCC(=O)OC[C@@H](O)[C@H]1OC[C@H](O)[C@H]1O` was “inactive”; that for `CCCCC(=O)N(C)C` was “inactive”.
Still for that read-out and setting: the value for `CN(C)CCCNCCC#N` was “inactive”; that for `C=COCCOCCOC=C` was “inactive”.
Turning to `Cc1ccc(S(=O)(=O)NC(=O)NC2CCCCCCC2)cc1`, the compound was called inactive.
As to `OC(CCN1CCCCC1)(c1ccccc1)c1ccccc1`, the call was inactive.
`C[N+](C)(C)CC(O)CCl` (stereo not given): the call was inactive.

Another assay has as its target Androgen receptor (Homo sapiens) (UniProt P10275). Briefly: qHTS assay to identify small molecule antagonists of the androgen receptor (AR) signaling pathway (AID 743035; active = well fitted inhibition curve with a large enough effect in the signal ratio in the repeat runs, not every such curve was filed as active; the % refers to the signal ratio). The conditions noted are these: HEK293 AR-UAS-bla, R1881-stimulated, beta-lactamase FRET, 16 h; series mostly up to 58.5 µM. In short, it runs like this: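 Antagonist mode: AR-bla HEK293 cells co-treated with test compounds and agonist R1881 for 16 h at 37C, 5% CO2. Beta-lactamase activity read as FRET fluorescence after 2 h room-temperature substrate loading.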
Consider `O=C(O)c1ccccc1C(=O)Nc1ccc(S(=O)(=O)Nc2nccs2)cc1`, for which the Potency result was “inactive”.
Turning to `CCCOCCOCCOCCO`, the Potency entry is “inactive”.
On the same count and under the same terms, to `COc1ccc(/C=N/NC(=O)c2ccncc2)cc1OC` belongs “inactive”.
In the case of `Cn1c(=O)c2c(ncn2CC2OCCO2)n(C)c1=O`, the Potency entry was “inactive”.
Same read-out and setting: the value for `Nc1ccc(S(=O)(=O)Nc2ccccn2)cc1` was “inactive”; that for `COCC(=O)Nc1c(I)c(C(=O)NCC(O)CO)c(I)c(C(=O)N(C)CC(O)CO)c1I` (stereo not given) was “inactive”.
As to `OC(CCN1CCCCC1)(c1ccccc1)c1ccccc1`, the Potency entry was “inactive”.

For a further assay the target is unchanged. The assay is described as follows: qHTS assay to identify small molecule agonists of the androgen receptor (AR) signaling pathway (AID 743036; active = well fitted activation curve with a large enough effect in the signal ratio in the repeat runs, with a control signal flat, not every such curve was filed as active; the % refers to the signal ratio). The conditions noted are these: HEK293 AR-UAS-bla GripTite, beta-lactamase FRET ratio, 16 h; series mostly up to 62.4 µM. In short, it runs like this:
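Reporter line: GeneBLAzer AR-UAS-bla-GripTite (HEK293). Steps: plate cells, 4 h rest, add compounds, 16 h at 37C, add LiveBLAzer B/G substrate, 2 h at RT, read fluorescence.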
Take `O=C(O)c1ccccc1C(=O)OCc1ccccc1`: the outcome was inactive.
Still for that read-out and setting: to `O=C(O)c1ccccc1C(=O)Nc1ccc(S(=O)(=O)Nc2nccs2)cc1` belongs “inactive”; to `COc1ccc(/C=N/NC(=O)c2ccncc2)cc1OC`, “inactive”; to `Cn1c(=O)c2c(ncn2CC2OCCO2)n(C)c1=O`, “inactive”.
Still for that read-out and setting: the value for `COCC(=O)Nc1c(I)c(C(=O)NCC(O)CO)c(I)c(C(=O)N(C)CC(O)CO)c1I` (stereo not given) was “inactive”; that for `OC(CCN1CCCCC1)(c1ccccc1)c1ccccc1` was “inactive”.

The target is the same in a further assay. The assay is described as follows: qHTS assay to identify small molecule agonists of the androgen receptor (AR) signaling pathway using the MDA cell line (AID 743040; note: nearly all actives have a fitted effect of over 20% in size). The note with it: MDA-kb2 AR-luc cells, MMTV luciferase, 16 h; series mostly up to 70.3 µM. In short, it runs like this:
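Agonist activity is measured as luciferase luminescence in human MDA-kb2 cells whose MMTV reporter responds to both AR and GR. Compounds in DMSO incubate 16 h at 37C, 0% CO2, and ONE-Glo is read after 30 min.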
Consider `O=C(O)c1ccccc1C(=O)OCc1ccccc1`, for which the result was inactive.
Take `O=C(O)c1ccccc1C(=O)Nc1ccc(S(=O)(=O)Nc2nccs2)cc1`: the call was inactive.
For the compound `CCCOCCOCCOCCO`, the outcome was inactive.
As to `COc1ccc(/C=N/NC(=O)c2ccncc2)cc1OC`, the compound was classed as inactive.
In the case of `Cn1c(=O)c2c(ncn2CC2OCCO2)n(C)c1=O`, the result was inactive.
Same read-out and setting: to `Nc1ccc(S(=O)(=O)Nc2ccccn2)cc1` belongs “inactive”.
The same measure, in the same setting: the value for `COCC(=O)Nc1c(I)c(C(=O)NCC(O)CO)c(I)c(C(=O)N(C)CC(O)CO)c1I` (stereo not given) was “inactive”.
For the compound `OC(CCN1CCCCC1)(c1ccccc1)c1ccccc1`, the compound was classed as inactive.

Test system in a further assay: not listed separately
The assay is described as follows: qHTS assay to identify small molecule antagonists of the androgen receptor (AR) signaling pathway using the MDA cell line - cell viability counter screen (AID 743041; note: nearly all actives have a fitted effect of over 45% in size). The note with it: MDA-kb2 viability, CellTiter-Fluor, 16 h, cells co-treated with R1881 androgen agonist; series mostly up to 70.3 µM. The procedure, abridged:
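qHTS viability read-out; MDA-kb2 AR-luc; R1881-stimulated; 16 h exposure at 37C, 0% CO2; CellTiter-Fluor, 30 min; fluorescence intensity.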
With `O=C(O)c1ccccc1C(=O)OCc1ccccc1`, the outcome was inactive.
Same read-out and setting: the value for `Cc1ccc2c(c1)c1c3n2CCNC3CCC1` (stereo not given) was “inactive”; that for `O=C(O)c1ccccc1C(=O)Nc1ccc(S(=O)(=O)Nc2nccs2)cc1` was “inactive”.
With `C[C@H](CCC(=O)O)[C@H]1CC[C@H]2[C@@H]3[C@H](O)C[C@@H]4C[C@H](O)CC[C@]4(C)[C@H]3C[C@H](O)[C@]12C`, the outcome was inactive.
On to `CC(CC(=O)O)CC(C)(C)C` (stereo not given), for which the outcome was inactive.
Still for that read-out and setting: the value for `CCCOCCOCCOCCO` was “inactive”; that for `COc1ccc(/C=N/NC(=O)c2ccncc2)cc1OC` was “inactive”.
`C1=C\CC/C=C\CC/1`: the result was inactive.
For the compound `O=C(O)/C=C/c1ccccc1`, the outcome was inactive.
On to `Cn1c(=O)c2c(ncn2CC2OCCO2)n(C)c1=O`, for which the result was inactive.
On the same count and under the same terms, the value for `Nc1ccc(S(=O)(=O)Nc2ccccn2)cc1` was “inactive”.
Regarding `O=S(=O)(O)CCO`, the outcome was inactive.
Take `CCN(CCC#N)c1ccccc1`: the result was inactive.
On the same count and under the same terms, to `CC(=O)OCCCc1ccccc1` belongs “inactive”; to `CCCCCC(=O)OCC`, “inactive”; to `COCC(=O)Nc1c(I)c(C(=O)NCC(O)CO)c(I)c(C(=O)N(C)CC(O)CO)c1I` (stereo not given), “inactive”.
`CCCCCCCCCOCC1CO1` (stereo not given): the outcome was inactive.
The same measure, in the same setting: the value for `O=C1NC2NC(=O)NC2N1` (stereo not given) was “inactive”.
In the case of `COc1cc2c3cc1Oc1cc(ccc1O)C[C@@H]1c4c(cc(OC)c(O)c4Oc4ccc(cc4)C[C@@H]3N(C)CC2)CC[N+]1(C)C`, the outcome was inactive.
Same read-out and setting: to `O=C(O)C(=O)Nc1cccc(-c2nn[nH]n2)c1` belongs “inactive”.
Regarding `COCCOCCOCCOC`, the outcome was inactive.
On the same count and under the same terms, to `CN(C)CCOCCN(C)CCO` belongs “inactive”.
Still for that read-out and setting: the value for `CCc1nccnc1C` was “inactive”; that for `SCCSCCS` was “inactive”.
On the same count and under the same terms, to `C=C(C)C(=O)OCCCCCCOC(=O)C(=C)C` belongs “inactive”; to `CC(=O)c1ccc(OCC(=O)N2CCCCC2)cc1`, “inactive”; to `Nc1cc(Cl)cc(S(=O)(=O)O)c1O`, “inactive”.
As for `Cc1ccccc1C(=O)N1CC/C(=N\OS(=O)(=O)O)c2ccc(Cl)cc21`, the result was inactive.
Still for that read-out and setting: to `CCCCCCCC/C=C\CCCCCCCC(=O)OC[C@@H](O)[C@H]1OC[C@H](O)[C@H]1O` belongs “inactive”.
The same measure, in the same setting: to `CCCCC(=O)N(C)C` belongs “inactive”; to `CN(C)CCCNCCC#N`, “inactive”.
As to `C=COCCOCCOC=C`, the result was inactive.
Same read-out and setting: to `Cc1ccc(S(=O)(=O)NC(=O)NC2CCCCCCC2)cc1` belongs “inactive”.
`C[N+](C)(C)CC(O)CCl` (stereo not given): the outcome was inactive.

(Values after PubChem BioAssay (Tox21).)
